# Inconclusive results are not listed. Calls of active or inactive are those of the source. The calls were made as follows, unless noted: active = hit-call score of the fitted dose curve at least 0.9, where 1 is the maximum; inactive = score below 0.9.
# Experiments:
# [1] = CCTE_Shafer_MEA_dev_burst_duration_mean: CCTE's Neural Network Formation Assay for Mean Burst Duration, Shafer Lab (AID 2284045)
# In short: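 Primary rat cortical neurons on 48-well 16-electrode MEA plates, exposed from day 0 with renewal at DIV 5 and 9; spontaneous activity recorded on days 5, 7, 9, 12. Well-mean burst duration across bursting electrodes, collapsed as trapezoidal AUC; DMSO baseline.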
# [2] = CCTE_Shafer_MEA_dev_interburst_interval_mean: CCTE's Neural Network Formation Assay for Mean Interburst Interval, Shafer Lab (AID 2284046);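 also: well-mean interburst interval of bursting electrodes as AUC over four recording days; curve fitted for decrease in interburst interval relative to DMSO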
# In short: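 Rat cortical neurons, 1.5 x 10^5 cells/well, 48-well MEA; compound from day 0 through DIV 12, media and treatment renewed DIV 5/9. Recordings DIV 5, 7, 9, 12; well-mean interburst interval → trapezoidal AUC, loss direction vs DMSO.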
# [3] = CCTE_Shafer_MEA_dev_inter_network_spike_interval_mean: CCTE's Neural Network Formation Assay for Mean Inter-network Spike Interval, Shafer Lab (AID 2284047)
# In short: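 Primary rat cortical neurons on PEI-coated 48-well MEAs (16 electrodes/well) were exposed from plating day 0 to DIV 12, with dosing renewed at DIV 5 and 9. Recordings at DIV 5, 7, 9, 12 were collapsed by trapezoidal AUC, loss-of-signal fit vs DMSO.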
# [4] = CCTE_Shafer_MEA_dev_network_spike_number: CCTE's Neural Network Formation Assay for Number of Network Spikes, Shafer Lab (AID 2284048);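 also: synchronized bursts across electrodes counted on days 5 7 9 12 and integrated as AUC; fit as a loss of signal meaning fewer network spikes than DMSO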
# In short: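 Primary rat cortical neurons on PEI/laminin 48-well MEA plates, dosed from plating day 0 for 12 days, renewed at DIV 5 and 9. Network spike counts recorded DIV 5, 7, 9, 12, collapsed as trapezoidal AUC; DMSO baseline.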
# [5] = CCTE_Shafer_MEA_dev_spike_duration_mean: CCTE's Neural Network Formation Assay for Mean Spike Duration, Shafer Lab (AID 2284051);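 also: mean network spike duration pooled as area under curve over DIV 5 to 12 recordings; potency for a decrease in mean network spike duration versus DMSO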
# In short: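 Rat cortical primary cultures, 48-well MEA (16 electrodes/well); compound from plating, renewed DIV 5, 9. Network spike duration (AxIS adaptive detector) recorded DIV 5/7/9/12, combined as trapezoidal AUC; loss direction vs DMSO.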
# [6] = CCTE_Shafer_MEA_dev_network_spike_duration_std: CCTE's Neural Network Formation Assay for Standard Deviation of Network Spike Duration, Shafer Lab (AID 2284052);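 also: area under curve of spike duration SD across recording days 5 to 12; hits are decreases in network spike duration SD versus DMSO vehicle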
# In short: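 Rat cortical cultures, 1.5 x 10^5 cells/well, exposed continuously from plating to DIV 12 with media/compound renewal at DIV 5, 9. Spontaneous activity recorded DIV 5/7/9/12, AxIS adaptive spike detector; AUC across days; negative direction vs DMSO.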
# [7] = CCTE_Shafer_MEA_dev_per_network_spike_spike_number_mean: CCTE's Neural Network Formation Assay for Mean Number of Spikes in a Network Spike, Shafer Lab (AID 2284053);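 also: fitted as decrease in spikes per network spike relative to DMSO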
# In short: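 Rat cortical primary cultures on 48-well MEA; compound from day 0, re-dosed with full media change DIV 5, 9. Recorded DIV 5, 7, 9, 12; spikes in 0.05 s window at network-spike peak ÷ total network spikes; AUC; loss vs DMSO.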
# [8] = CCTE_Shafer_MEA_dev_per_network_spike_spike_percent: CCTE's Neural Network Formation Assay for Percent of Spikes in a Network Spike, Shafer Lab (AID 2284054)
# In short: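 Rat primary cortical neurons were grown on 48-well MEA plates (16 electrodes/well), exposed from plating day 0 through day 12, with treatment renewed on DIV 5 and 9. Percent of spikes within 0.05 s network-spike peaks was measured, summarised as AUC across days 5, 7, 9, 12.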
# [9] = CCTE_Shafer_MEA_acute_AB: CCTE's Alamar Blue Assay for Cytotoxicity in the Neural Acute Assay, Shafer Lab (AID 2284069; active = hit-call score of the fitted dose curve at least 0.9, where 1 is the maximum;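 also: active compounds lower the viability signal compared with DMSO wells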)
# In short: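 Read-out: resazurin fluorescence (ex 544, em 590 nm) after CTB reagent at 1:6 dilution in fresh media. Cells: primary rat cortical neuron networks, DIV 13 or 15, chemically exposed on MEA plates; DMSO as negative control/baseline.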
# [10] = CCTE_Shafer_MEA_acute_LDH: CCTE's Lactate Dehydrogenase Assay for Cytotoxicity in the Neural Acute Assay, Shafer Lab (AID 2284086; active = hit-call score of the fitted dose curve at least 0.9, where 1 is the maximum;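 also: active means LDH release rises above DMSO vehicle level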)
# In short: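 Primary rat cortical neurons on 48-well MEA plates, treated on day 13 or 15 post-plating. After the 40-min recording with compound, medium LDH release was read by absorbance at 490 nm. Gain of signal was fitted against DMSO negative control.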
# [11] = CCTE_Shafer_MEA_dev_mutual_information_norm: CCTE's Neural Network Formation Assay for Mutual Information Normalization, Shafer Lab (AID 2284091);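 also: mutual information between electrodes summarised as area under curve across four recording days; potency is for a decrease in mutual information relative to DMSO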
# In short: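 Primary rat cortical neurons on PEI-coated 48-well MEA plates, 1.5 x 10^5 cells/well, exposed from day 0 through day 12 with re-dosing at DIV 5 and 9. Mutual information between electrodes recorded days 5, 7, 9, 12; trapezoidal AUC, loss-of-signal fit versus DMSO.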
# [12] = CCTE_Shafer_MEA_dev_correlation_coefficient_mean: CCTE's Neural Network Formation Assay for Mean Correlation Coefficient, Shafer Lab (AID 2284093);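 also: well mean pairwise spike train correlation integrated as AUC over recording days 5 to 12; potency fitted for loss of correlation relative to DMSO vehicle wells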
# In short: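 Rat cortical cultures, 1.5 x 10^5 cells/well, dosed from day 0 for 12 days. Spontaneous spikes recorded DIV 5/7/9/12; electrode-pair correlation coefficients averaged, AUC taken. Fit in loss direction vs DMSO.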
# [13] = CCTE_Mundy_HCI_Cortical_Synap_Neur_Matur_NeuriteSpotCountPerNeuriteLength: CCTE's Synaptogenesis and Neurite Maturation Assay in rat cortical cells for Neurite Spot Count per Neurite Length, Mundy Lab (AID 2284210)
# In short: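 Rat primary cortical cultures, AraC added at DIV 5 to suppress glia; chemical exposure from DIV 7 to DIV 12. Fixed cells stained for MAP2 and synaptophysin plus Hoechst; synaptophysin puncta per neurite length quantified by high-content imaging, relative to DMSO.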
# [14] = CCTE_Mundy_HCI_Cortical_Synap_Neur_Matur_BPCount: CCTE's Synaptogenesis and Neurite Maturation Assay in rat cortical cells for Branch Point Count, Mundy Lab (AID 2284211)
# In short: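 Branch point number is quantified by automated imaging of fluorescently labelled neurites and synapses in rat primary cortical neurons exposed from DIV 7 to DIV 12. Activity is analysed relative to DMSO negative control.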
# [15] = CCTE_Mundy_HCI_Cortical_NOG_NeuriteCount: CCTE's Neurite Outgrowth Assay in rat cortical cells for Neurite Count, Mundy Lab (AID 2284212);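 also: cells fixed about two days after chemical exposure began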
# In short: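 Neurite number per cell from high-content imaging of betaIII-tubulin immunostaining, with Hoechst nuclear counterstain.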
# [16] = CCTE_Mundy_HCI_Cortical_NOG_NeuriteLength: CCTE's Neurite Outgrowth Assay in rat cortical cells for Neurite Length, Mundy Lab (AID 2284213)
# In short: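 Neurite length was read by high-content imaging of βIII-tubulin-labelled neurites in rat primary cortical cultures. Activity was fitted relative to DMSO.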
# [17] = CCTE_Mundy_HCI_Cortical_Synap_Neur_Matur_NeuriteLength: CCTE's Synaptogenesis and Neurite Maturation Assay in rat cortical cells for Neurite Length, Mundy Lab (AID 2284214)
# In short: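 Rat primary cortical cells were plated, treated with AraC at DIV 5 to arrest glial growth, then chemical-dosed with media change at DIV 7 through DIV 12. Fixed cells stained for MAP2, synaptophysin and Hoechst; neurite length quantified by high-content imaging.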
# [18] = CCTE_Mundy_HCI_Cortical_Synap_Neur_Matur_NeuriteSpotCountPerNeuron: CCTE's Synaptogenesis and Neurite Maturation Assay in rat cortical cells for Neurite Spot Count per Neuron Count, Mundy Lab (AID 2284215)
# In short: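 High-content imaging counts synaptophysin puncta along MAP2-labelled neurites per neuron after chemical exposure of rat cortical cells from DIV 7 to termination at DIV 12 (AraC added DIV 5). Loss of signal relative to DMSO.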
# [19] = CCTE_Mundy_HCI_Cortical_Synap_Neur_Matur_SynapseCount: CCTE's Synaptogenesis and Neurite Maturation Assay in rat cortical cells for Synapse Count, Mundy Lab (AID 2284218)
# In short: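 Rat primary cortical cells in 96-well plates received AraC at DIV 5 and were dosed with chemicals at DIV 7 with media change, through DIV 12 (288.33 h). Synapses per neuron counted by high-content imaging of MAP2/synaptophysin/Hoechst staining, versus DMSO baseline.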
# [20] = CCTE_Mundy_HCI_Cortical_Synap_Neur_Matur_NeuriteCount: CCTE's Synaptogenesis and Neurite Maturation Assay in rat cortical cells for Neurite Count, Mundy Lab (AID 2284222);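 also: exposure from day 7 to day 12 in vitro with readout at day 12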
# In short: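 Primary rat cortical cells were plated, treated with AraC at DIV 5, then exposed to chemicals from DIV 7 through DIV 12. After fixation and immunostaining for MAP2 and synaptophysin, imaging quantified neurites, with DMSO as the negative control.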
# [21] = CCTE_Mundy_HCI_Cortical_Synap_Neur_Matur_CellBodySpotCount: CCTE's Synaptogenesis and Neurite Maturation Assay in rat cortical cells for Cell Body Spot Count, Mundy Lab (AID 2284223)
# In short: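 High-content imaging counts synaptophysin puncta on neuronal cell bodies per neuron after MAP2/synaptophysin immunostaining. Rat primary cortical cells, glia arrested with AraC at DIV 5, were exposed DIV 7–12; signal decrease measured against DMSO.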
# [22] = CCTE_Mundy_HCI_Cortical_NOG_NeuronCount: CCTE's Neurite Outgrowth Assay in rat cortical cells for Neuron Count, Mundy Lab (AID 2284236; active = hit-call score of the fitted dose curve at least 0.9, where 1 is the maximum;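 also: neurons counted by imaging betaIII-tubulin and Hoechst stained cortical cells; cells exposed to compound for about 48 hours before fixation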)
# In short: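 Read-out: neuron number by high-content imaging of betaIII-tubulin (Alexa Fluor-488) and Hoechst-labelled rat primary cortical cells.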
# [23] = CCTE_Mundy_HCI_Cortical_NOG_BPCount: CCTE's Neurite Outgrowth Assay in rat cortical cells for Branch Point Count, Mundy Lab (AID 2284237)
# In short: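 Measured 50.33 h after dosing, this morphology endpoint uses rat primary cortical cultures labelled for betaIII-tubulin. Branch points are quantified by high-content imaging, with DMSO as negative control and baseline.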
# [24] = CCTE_Mundy_HCI_hNP1_Casp3_7: CCTE's Caspase-Glo 3/7 Assay in human neuroprogenitor cells for Apoptosis, Mundy Lab (AID 2284240)
# In short: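 Luminescent caspase-3/7 readout, 26.5 h post-dose, in human neural progenitor cells from WA09 embryonic stem cells. Cells grew 40–44 h at 37 °C, 5% CO2 before chemical addition. Activity analysed as signal increase over DMSO baseline.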
# [25] = CCTE_Mundy_HCI_hNP1_CellTiter: CCTE's Cell Titer-Glo 2 Assay in human neuroprogenitor cells for Viability, Mundy Lab (AID 2284241; active = hit-call score of the fitted dose curve at least 0.9, where 1 is the maximum;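 also: a hit is a drop in ATP luminescence versus DMSO meaning reduced viability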)
# In short: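 Viability read as luminescent ATP content (CellTiter-Glo, 30 min room temperature) twenty-four hours after dosing, relative to DMSO. Cells: WA09-derived hNP1 neuroprogenitors on poly-L-ornithine/laminin, plated 40 to 44 hours before chemical.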
# [26] = CCTE_Mundy_HCI_iCellGluta_NOG_NeuronCount: CCTE's Neurite Outgrowth Assay in iCellGluta cells for Neuron Count, Mundy Lab (AID 2284340; active = hit-call score of the fitted dose curve at least 0.9, where 1 is the maximum;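 also: cells fixed about 48 h after compound addition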)
# In short: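 Neuron count read by automated high-content imaging of Hoechst 33342 and betaIII-tubulin/Alexa Fluor-488 labelling in human iPSC glutamatergic neurons. Activity fitted relative to DMSO.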
# [27] = CCTE_Mundy_HCI_iCellGluta_NOG_NeuriteCount: CCTE's Neurite Outgrowth Assay in iCellGluta cells for Neurite Count, Mundy Lab (AID 2284342; active = hit-call score of the fitted dose curve at least 0.9, where 1 is the maximum;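 also: chemical exposure about 48 hours starting 2 hours after plating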)
smiles,measurement,setting,value
CC1(C)[C@H](C=C(Cl)Cl)[C@@H]1C(=O)O[C@@H](C#N)c1cccc(Oc2ccccc2)c1,outcome,[1],inactive
same,outcome,[2],inactive
same,outcome,[3],inactive
same,AC50,[4],4.81 µM (active)
same,AC50,[5],4.92 µM (active)
same,AC50,[6],4.6 µM (active)
same,AC50,[7],5.97 µM (active)
same,AC50,[8],15 µM (active)
same,outcome,[9],inactive
same,outcome,[10],inactive
same,AC50,[11],2.25 µM (active)
same,AC50,[12],4.79 µM (active)
same,outcome,[13],inactive
same,outcome,[14],inactive
same,outcome,[15],inactive
same,outcome,[16],inactive
same,outcome,[17],inactive
same,outcome,[18],inactive
same,outcome,[19],inactive
same,outcome,[20],inactive
same,outcome,[21],inactive
same,outcome,[22],inactive
same,outcome,[23],inactive
same,outcome,[24],inactive
same,AC50,[25],26 µM (active)
same,outcome,[26],inactive
same,outcome,[27],inactive
